Experimental data reported in PubChem BioAssay AID743446 (Broad Institute, 2014).
Results with a measured potency or affinity are listed apart. Values without a mark were called inactive. The rule behind the calls is not given here.

experiment: HEK293 cell cytotoxicity, dose response, cytotoxicity control, plate reader, cherry-picked samples (AID 743446); conditions: hits give low values; at 26 µM unless noted

SMILES	max activity
O=C(Nc1cccc(C(=O)O)c1)Nc1ccccc1Cl	-26.9% [at 6 µM]
C=CCNC(=O)c1c(Cl)nc(C)c([N+](=O)[O-])c1C	11.7% [at 0.1 µM]
Cc1cccc(-n2ncc3c(N4CCOCC4)ncnc32)c1	28.5%
O=C(Nc1cccc(-c2ccc(N3CCCCC3)nn2)c1)C(F)(F)F	-33.5% [at 3 µM]
COc1ccc(-n2ncc3c(N(C)C4CCCCC4)ncnc32)cc1	31.2% [at 0.05 µM]
Cc1cc(Cl)ccc1OCCCC(=O)Nc1cc(S(=O)(=O)N2CCOCC2)ccc1N1CCOCC1	-21.8% [at 0.1 µM]
C[C@@H]1CN([C@@H](C)CO)S(=O)(=O)c2ccc(C3=CCCC3)cc2O[C@H]1CN(C)C(=O)c1ccccc1	11.7% [at 0.1 µM]
COc1cc(SC)ccc1C(=O)Nc1ccc(Cl)cn1	19.7% [at 3 µM]
C[C@H](CO)N1C[C@H](C)[C@H](CN(C)C(=O)Nc2cccc3ccccc23)OCCCC[C@H](C)Oc2ccc(NC(=O)C3CCCCC3)cc2C1=O	31.6% [at 12 µM]
C[C@H](CO)N1C[C@H](C)[C@H](CN(C)C(=O)Nc2ccc3c(c2)OCO3)OCCCC[C@H](C)Oc2ccc(NC(=O)NC3CCCCC3)cc2C1=O	-16.6%
CN1CCN(c2ccc(NC(=O)N3CCc4ccccc43)cc2)CC1	17.5% [at 1.6 µM]
CN(C)c1ccc(NC(=O)c2cnsn2)cc1	-9.61% [at 12 µM]
Cc1csc(NC(=O)c2cnc3ccccc3n2)n1	87.3%
Cc1c(NC(=O)c2cccc(NC(=O)COc3ccccc3C#N)c2)c(=O)n(-c2ccccc2)n1C	-14.7% [at 3 µM]
Cc1ccc2nc(-c3ccc(NC(=O)COC(=O)c4ccco4)cc3)sc2c1	-11.7% [at 1.6 µM]
Cc1ccc(-c2noc(-c3cccs3)n2)cc1	22.5% [at 12 µM]
COc1ccc(C(=O)CC(Sc2ccccc2N)c2ccc(OC)cc2)cc1 (centres undefined)	24.8% [at 0.8 µM]
CCNC(=S)NNC(=O)c1cc(-c2ccc(OCC)cc2)nc2ccccc12	15.8% [at 0.05 µM]
C[C@H](CO)N1C[C@H](C)[C@H](CN(C)C(=O)Nc2ccccc2)OCCCC[C@H](C)Oc2ccc(NC(=O)C3CCCCC3)cc2C1=O	9.5% [at 3 µM]
Cn1cccc1C(=O)OCC(=O)Nc1ccc2c(c1)OCCO2	-17.1%

SMILES	max activity
COc1ccc2oc(-c3ccccc3)cc(=O)c2c1	-14.7% [at 12 µM]
C[C@@H]1CN([C@@H](C)CO)C(=O)c2cccc(NC(=O)c3ccc(-c4nccs4)cc3)c2O[C@@H]1CN(C)C(=O)Nc1ccc(C(F)(F)F)cc1	-9.8%
O=C(Nc1ccc(Cl)c(S(=O)(=O)N2CCOCC2)c1)c1ccc2c(c1)OCCO2	-8.36% [at 3 µM]
Cn1c(=O)c2cc(NC(=O)NCc3ccccc3)ccc2n1C/C=C/c1ccccc1	34.9% [at 1.6 µM]
CC(=O)N1CCc2cc(S(=O)(=O)C(C)CC(=O)NCc3ccco3)ccc21 (centres undefined)	-15.3% [at 6 µM]
COc1ccc(N(CC(=O)NCc2cccs2)S(=O)(=O)c2ccc(C(C)=O)cc2)cc1	-10.6% [at 3 µM]
C[C@H](CO)N1C[C@H](C)[C@@H](CN(C)C(=O)Nc2ccc3c(c2)OCO3)Oc2c(cccc2N(C)C)C1=O	-7.24% [at 0.8 µM]
N#C[C@@H]1[C@H](c2ccc(C#CC3CCCCC3)cc2)[C@@H](CO)N1S(=O)(=O)c1ccccc1	39.8% [at 12 µM]
CCS(=O)(=O)N1Cc2ccccc2CC1C(=O)Nc1nc2ccccc2s1 (centres undefined)	11.4% [at 0.38 µM]
COc1ccc2nc(NC(=O)c3ccccc3F)sc2c1	34.9% [at 3 µM]
COC(=O)c1ccc(Nc2cc(C)nc3ccc(C)cc23)cc1	-31.7% [at 12 µM]
Cc1ccc2nc(-c3ccc(N)cc3)sc2c1	21.7% [at 3 µM]
Cc1ccc(CNS(=O)(=O)c2ccc3c(c2)CCN3C(=O)CCCC(=O)O)cc1	14.5% [at 6 µM]
COc1ccc(-n2nnnc2-c2nc3ccccc3s2)cc1	34.3% [at 0.8 µM]
N#C[C@@H]1[C@H](c2ccc(C#Cc3ccccc3F)cc2)[C@@H](CO)N1C(=O)C1CCC1	28.6% [at 6 µM]
COCC(=O)N[C@@H]1CC[C@@H](CC(=O)NCc2ccccc2OC)O[C@@H]1CO	-9.61% [at 0.05 µM]
Cc1ccc(-n2nnc(-c3nccn3C)n2)cc1	-39%
COc1ccc2c3c([nH]c2c1)[C@H](CO)N(C(C)=O)CC31CCN(C(=O)CN2CCOCC2)CC1	11.8% [at 0.38 µM]
CCc1ccc2ncc(S(=O)(=O)c3ccc(C)c(C)c3)c(N3CCCC3)c2c1	19.3% [at 0.38 µM]
